# GLP1R ag: GLP-1 receptor (human) agonism; P43220; HEK293 GLP-1R CRE-luciferase, luminescence, 4-6 h; cells express a hypersensitive GLP-1R form; Potency, µM (highest dose often 45.6 µM), for the others: top-dose activation, hits mostly activators; 380,000 tested, 0.007% active; also: % of control where 0% means no effect
# PTHR1 agonist: activates the human parathyroid hormone receptor PTHR1; Q03431; HEK293 GP2 PTHR1 cells, GloSensor cAMP luminescence, 1 h; Potency, µM (series often up to 115 µM), for inactives: at the highest dose activation, hits mostly activators; 410,000 tested, 0.075% active; also: nearly all actives have a fitted effect of over 55% in size
#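 HEK-293-derived GP2 cells expressing PTHR1 and a GloSensor cAMP reporter, 3,000/well, plated overnight, given luciferin plus IBMX (each 0.5 mM as added) for 1 h at 37 °C, then compound for 1 h at 37 °C. Luminescence was read after 15 min at room temperature.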
# 12-LOX inh: blocks human arachidonate 12S-lipoxygenase | P18054 | purified 12hLO, xylenol orange hydroperoxide absorbance | Potency, µM (highest dose often 108 µM), inactives show at the highest dose activity change, negative = inhibition, usual class: inhibitors | 580,000 tested, 1.1% active | AID 1671190; also: % is scaled to controls: 0 for no effect and ±100 for the full control effect
# Target sequence (P18054 whole entry, looked up): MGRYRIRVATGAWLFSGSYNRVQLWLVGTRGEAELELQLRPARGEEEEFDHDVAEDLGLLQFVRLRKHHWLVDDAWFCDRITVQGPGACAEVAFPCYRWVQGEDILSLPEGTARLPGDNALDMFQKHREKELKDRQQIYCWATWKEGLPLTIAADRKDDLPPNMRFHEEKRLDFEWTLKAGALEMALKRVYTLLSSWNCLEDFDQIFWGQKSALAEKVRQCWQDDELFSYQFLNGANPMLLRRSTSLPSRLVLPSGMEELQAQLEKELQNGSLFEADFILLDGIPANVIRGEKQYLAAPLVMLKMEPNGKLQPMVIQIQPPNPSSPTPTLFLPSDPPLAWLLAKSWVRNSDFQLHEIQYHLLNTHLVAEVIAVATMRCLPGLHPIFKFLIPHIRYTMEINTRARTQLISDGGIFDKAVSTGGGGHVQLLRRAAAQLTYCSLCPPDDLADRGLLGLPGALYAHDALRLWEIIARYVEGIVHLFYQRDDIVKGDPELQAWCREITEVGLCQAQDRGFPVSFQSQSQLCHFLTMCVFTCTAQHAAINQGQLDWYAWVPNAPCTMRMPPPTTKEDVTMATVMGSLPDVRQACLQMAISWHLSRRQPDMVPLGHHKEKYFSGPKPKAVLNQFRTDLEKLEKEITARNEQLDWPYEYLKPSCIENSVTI
#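 Purified human 12hLO (150 nM final) in 25 mM Hepes, 0.01% Triton X-100, pH 7.0 was preincubated 15 min at room temperature with compound. Then 40 uM arachidonic acid was added, 30 min. Hydroperoxide was read by Fe-XO absorbance ratio 573/405 nm.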
# GLP1R inv ag: inverse agonists of human GLP-1 receptor. P43220. Potency, µM (highest dose often 38.3 µM), inactives show top-dose activity change, negative = inhibition, most hits filed as inhibitors. HEK293 GLP-1R CRE-luciferase, luminescence, 24 h; GLP-1R form is constitutively active. 410,000 tested, 1.6% active. AID 624417; also: % is scaled to controls: 0 for no effect and ±100 for the full control effect; nearly all actives have a fitted effect of over 55% in size
#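 Constitutively active GLP-1R drives a cAMP-responsive luciferase in stably transfected HEK293 cells; test compounds are added after overnight (12 h) attachment and left 24 hr, and signal loss in luminescence marks inhibition.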
# GLS inhibitor: blocks human kidney-isoform glutaminase activity | GLS enzymatic activity, qHTS titration | Potency, µM (titrated, usually from 45.5 µM), for inactives: top-dose activity change, negative = inhibition, hits mostly inhibitors | 410,000 tested, 0.21% active | AID 624170; also: % is scaled to controls: 0 for no effect and ±100 for the full control effect
#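 Human kidney-isoform GLS in 45 mM KH2PO4 pH 8.2, 0.02% Tween-20, with compound, started with 1mM L-Glutamine (added stock). Glutamate oxidase/HRP/Amplex red coupled fluorescence read at start and after 30 min at RT.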
# Glioma ERSR ind: inducers of ER stress response in human glioma cells. U87-MG GRP78 promoter luciferase reporter, 16 h. AID 602332. 420,000 tested, 0.02% active. Potency, µM, for the others: at the top dose activation, hits mostly activators; also: series mostly up to about 76 µM; % of control where 0% means no effect; nearly all actives have a fitted effect of over 35% in size
#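 Stably transfected U87-MG glioma cells carrying a GRP78-based luciferase sensor; 16 h compound incubation. Luminescence end-point read 10 min after Bright-Glo addition at room temperature.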
# The depositor's hits bear a star; i = inactive; u = inconclusive; x = no result shown; [ ] = another dose, or the depositor's remark. This is a sample that favours compounds with a hit; in the whole collection about 2.3% have one here. Calls follow the shape of the dose curve; as a rule, active = well fitted curve in the direction sought with a large enough effect; inconclusive = small, poorly fitted or top-dose-only effect, or another doubt; inactive = no such curve, though single readings can be large; an effect the other way counts as inactive or inconclusive. Potency is read from the fitted curve at half-maximal effect.
SMILES,GLP1R ag,PTHR1 agonist,12-LOX inh,GLP1R inv ag,GLS inhibitor,Glioma ERSR ind
O=C(NCc1ccc2c(c1)OCO2)c1ccc(NC(=O)c2nsc3ccccc23)cc1,x,x,-7%,x,x,x
COc1ccc(-c2cc3ncc(C)n3c(Nc3ncccc3C(N)=O)n2)cc1OC,x,x,x,x,x,-5%
COc1ccc(NC(=O)CSc2nc(O)cc(=O)n2-c2ccc(OC)cc2)cc1,1%,-1%,13µM*,19%,0%,-3%
CCn1c(CNC(=O)COc2ccc(C(C)C)cc2)nnc1SCC(=O)Nc1ccc(F)cc1,4%,-36%,2%,-24%,-5%,-3%
CCOC(=O)C1CCN(Cc2cccc(Oc3ccccc3)c2)CC1,17%,0%,u,u,-1%,-2%
O=C(NCc1ccnc(OCC(F)(F)F)c1)c1ccc(Cl)o1,x,x,8%,x,x,x
COC(=O)c1cccc(C(=O)NC2CCCN(CCCc3ccccc3)C2)c1 (configuration not stated),x,x,-1%,x,x,x
CCS(=O)(=O)c1ncc(N(Cc2ccco2)Cc2ccccc2F)c(C(=O)Nc2cccc(Cl)c2)n1,x,2%,-5%,8.9µM*,-2%,-2%
COCCN(Cc1nc2ccccc2c(=O)[nH]1)C(=O)c1oc2ccc(F)cc2c1C,x,x,7%,x,x,x
CC(C(=O)Nc1cccc([N+](=O)[O-])c1)N1CCN(C/C=C/c2ccccc2)CC1 (configuration not stated),11%,-19%,-25%,10µM*,4%,0%
COC(=O)c1c(COc2ccc(C)nc2[N+](=O)[O-])nc2ccccc2c1-c1ccccc1,x,x,-43%,x,x,x
COc1cc(/C=C/C(=O)OCC(=O)N2CCCc3ccccc32)ccc1OCC#N,u,-6%,233%,29%,0%,0%
NC(c1ccccc1)c1nnc2n1CCN(C(=O)N1CCCC1)C2 (configuration not stated),x,x,7.9µM*,x,x,x
N#CCC(=O)N/N=C/c1cn(Cc2ccccc2C#N)c2ccccc12,1%,i,u,6%,22%,-4%
C(=C\c1ccccc1)/CNC12CC3CC(CC(C3)C1)C2,x,x,9%,x,x,x
Oc1ccccc1C=NNC(=S)Nc1ccc(F)cc1,11%,-15%,u,u,11%,4%
CCCCNc1c(-c2cccc(-c3ccc(OC)cc3)c2)nc2ccc(C)cn12,-10%,-95%,-20%,u,23%,-9%
S=C(NCc1ccccc1)NCc1cccc(CNC(=S)NCc2ccccc2)c1,-1%,-13%,32µM*,u,65%,-1%
c1ccc(CNc2nc(-c3ccoc3)nc3ccccc23)cc1,x,x,16µM*,x,x,5%
O=C(C(=O)N1CCN(c2cccc(Cl)c2)CC1)c1c[nH]c2ccccc12,-2%,i,u,8.9µM*,-4%,2%
O=[N+]([O-])c1ccc2c(c1)-c1ccccc1C2O (configuration not stated),3%,i,7.1µM*,29%,u,1%
CN1CCN(c2ccc(Cl)cc2NC(=O)c2cc(=O)[nH]c3ccccc23)CC1,17%,i,-1%,u,8%,-4%
Cc1nc2ccccc2c(C)c1CC(=O)NCCc1ccccc1F,x,x,18µM*,x,x,x
Cc1c(NS(=O)(=O)c2ccccc2)cc(Cl)c(O)c1C,0%,-18%,-27%,-9%,63%,-4%
CCC1CCc2sc(C(=O)NC3CCN(Cc4ccccc4)CC3)cc2C1 (configuration not stated),8%,-14%,u,5µM*,-6%,-2%
SMILES,GLP1R ag,PTHR1 agonist,12-LOX inh,GLP1R inv ag,GLS inhibitor,Glioma ERSR ind
S=C(Nc1ccc(Br)cc1)NC1CCCCC1,-5%,-47%,u,u,2%,0%
O=C(O)CC(c1ccncc1)c1c[nH]c2ccccc12 (configuration not stated),x,x,3.5µM*,x,x,x
CN(C)c1ccc(CNCCC(Cc2ccccc2)c2ccco2)cc1 (configuration not stated),5%,-29%,-16%,u,-7%,-8%
COc1cccc(C(=O)CN2CCN(S(=O)(=O)c3ccc(Cl)cc3)CC2)c1,x,i,56µM*,4%,-4%,-5%
Cc1ccc2oc(C(=O)NCC(c3cccs3)N3CCCCC3)cc(=O)c2c1 (configuration not stated),x,x,11%,x,x,x
Cc1cc(N/N=C/c2ccc(Cl)cc2Cl)nc(NCc2ccccc2)n1,0%,-24%,-29%,u,5%,-4%
CC(C(=O)O)N1C(=O)/C(=C/C=C/c2ccco2)SC1=S (configuration not stated),-16%,-68%[57.5 µM],u,-21%,4µM*,5%
COC(=O)C1(NC(=O)CCNC(C)=O)CCCCCC1,x,x,1%,x,x,x
CCC(/C=C/[C@@H](C)[C@H]1CCC2C3CC=C4C[C@@H](O)CC[C@]4(C)C3CC[C@@]21C)C(C)C (some centres not stated),x,x,-28%,x,x,x
Fc1ccc(-[n+]2nc(Nc3ccccc3)sc2-c2c3ccccc3cc3ccccc23)cc1,2%,-11%,u,11µM*,-16%,5%
CC(O)(c1cccc(F)c1)c1nc(-c2ccccc2)cs1 (configuration not stated),12%,-4%,10µM*,u,2%,-1%
COc1ccc(S(=O)(=O)N2CCCCC2)cc1NC(=O)c1ccc(F)cc1,x,x,-19%,x,x,x
CCC1(N2CCN(S(=O)(=O)c3cc(F)ccc3C)CC2)CCN(C(=O)NC)C1 (configuration not stated),x,x,-21%,x,x,x
Cc1ccc(C(=O)NC(=S)Nc2ccccc2C(F)(F)F)cc1,17%,i,7.9µM*,u,0%,1%
O=S(=O)(c1ccc(NC(=S)NCCC(c2ccccc2)c2ccccc2)cc1)N1CCOCC1,-10%,i,45µM*,u,2%,-3%
CNC(=S)N/N=C/c1cn(Cc2c(F)cccc2Cl)c2ccccc12,0%,i,25µM*,-43%,-2%,-3%
Cc1[nH]c2ccccc2c1Cc1nnc(SCc2ccccc2)o1,9%,-28%,-1%,11µM*,13%,-3%
CCOC(=O)C(C)Oc1ccc2c(-c3ccccc3)cc(=O)oc2c1C (configuration not stated),x,x,-18%,x,x,x
O=C(CN(C(=O)c1ccccc1Cl)C1CCCCC1)Nc1ccc(Cl)c([N+](=O)[O-])c1,-14%,-1%,-8%,4µM*,2%,-1%
COc1ccc(NS(=O)(=O)c2ccc(-c3cc(C(F)(F)F)on3)s2)cc1,x,x,-24%,x,x,x
O=C1/C(=C\c2ccco2)CCC/C1=C\c1ccco1,-3%,-20%,25µM*,34%,3%,19%
Cc1ccc(Nc2n[nH]c(=S)s2)c(C)c1,7%,i,25µM*,10%,15%,0%

# High-throughput results as filed in PubChem BioAssay.
